Bioassay records (PubChem)
NPC1 prom act: qHTS Assay for NPC1 Promoter Activators | hit rate 2.4% among 320,000 | Potency, µM (titrated, usually from 9.22 µM), usual class: activators | Huh7 NPC1 promoter luciferase reporter, 24 h | AID 485313, 2010; further: nearly all actives have a fitted effect of over 60% in size
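Huh7 cells stably carrying NPC1 promoter–luciferase, plated in Opti-MEM with 10% FBS for 2 h, were exposed to compound in DMSO for 24 h at 37 °C; luciferase reagent was added for 10 min and luminescence read.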
ELG1 repair inh: qHTS screen for small molecules that inhibit ELG1-dependent DNA repair in human embryonic kidney (HEK293T) cells expressing luciferase-tagged ELG1; hit rate 2.3% among 330,000; Potency, µM (titrated, usually from 46.1 µM), hits mostly inhibitors; AID 504467, 2011; HEK293T ELG1-luciferase reporter, luminescence, 16 h; DNA damage induced by 5-fluorouridine; further: nearly all actives have a fitted effect of over 55% in size
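Step one: seed 2,000 cells per well. Step two: pin-transfer compound or DMSO alongside 5-fluorouridine. Step three: incubate 16 hr, 37 °C, 5% CO2. Step four: add ONE-Glo, wait 30 min, read luminescence.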
Rab9 promoter act: qHTS Assay for Rab9 Promoter Activators; Potency, µM (doses to about 9.22 µM), actives largely listed as activators; Huh7 Rab9 promoter-luciferase reporter, luminescence, 24 h; AID 485297, 2010; hit rate 2.8% among 320,000; further: nearly all actives have a fitted effect of over 60% in size
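Quantitative HTS format; Huh7 Rab9-luciferase reporter cells (1500/well) receive compound 2 h post-plating, incubate 24 h at 37 °C, then get luciferase reagent for 10 min before luminescence reading.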
FLuc counter: qHTS profiling assay for firefly luciferase inhibitor/activator using purifed enzyme and Km concentrations of substrates (counterscreen for miR-21 project); Luciferin 4-monooxygenase (Photinus pyralis), P08659; purified FLuc, Km substrates, luminescence inhibition; Potency, µM (top dose mostly 57.5 µM), hits mostly inhibitors; hit rate 6.9% among 360,000; AID 588342, 2011; further: nearly all actives have a fitted effect of over 55% in size
Target sequence (P08659 whole entry, looked up): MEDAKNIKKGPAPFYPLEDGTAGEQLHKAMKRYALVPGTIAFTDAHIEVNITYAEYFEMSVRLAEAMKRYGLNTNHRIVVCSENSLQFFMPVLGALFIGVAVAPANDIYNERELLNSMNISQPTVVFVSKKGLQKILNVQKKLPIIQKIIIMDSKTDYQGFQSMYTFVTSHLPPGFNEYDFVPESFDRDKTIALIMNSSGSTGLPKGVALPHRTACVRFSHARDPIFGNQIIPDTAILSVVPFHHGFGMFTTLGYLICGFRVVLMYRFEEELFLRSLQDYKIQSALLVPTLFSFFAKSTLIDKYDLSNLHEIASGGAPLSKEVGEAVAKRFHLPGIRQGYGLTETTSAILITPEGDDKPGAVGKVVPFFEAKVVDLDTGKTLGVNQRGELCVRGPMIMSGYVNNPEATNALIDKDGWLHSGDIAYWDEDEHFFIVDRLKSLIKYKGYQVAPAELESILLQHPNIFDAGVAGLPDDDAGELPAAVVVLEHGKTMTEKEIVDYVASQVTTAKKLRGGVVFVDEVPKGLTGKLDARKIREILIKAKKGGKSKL
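Purified P. pyralis luciferase (10nM final) with 10uM D-luciferin and 10uM ATP (Km levels) in 50mM Tris acetate pH 7.5, 10mM Mg acetate, 0.01% Tween-20, 0.05% BSA; qHTS 6-point titration, ~60 µM downward; luminescence read.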
ELG1 genotox: qHTS screen for small molecules that induce genotoxicity in human embryonic kidney (HEK293T) cells expressing luciferase-tagged ELG1; hit rate 1.3% among 330,000; HEK293T ELG1-luciferase reporter, luminescence, 16 h; Potency, µM (series often up to 46 µM), actives largely listed as activators; further: nearly all actives have a fitted effect of over 60% in size
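HEK293T cells expressing luciferase-tagged ELG1 were exposed to compound or DMSO vehicle for 16 hr at 37 °C and 5% CO2. Luciferase activity was then measured with ONE-Glo after 30 min at room temperature.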
SMN2 splice enh: qHTS Assay for Enhancers of SMN2 Splice Variant Expression; HEK293 SMN2-luciferase splicing reporter, luminescence, 30-36 h; Potency, µM (doses to about 46.1 µM), actives largely listed as activators; hit rate 2.8% among 210,000; AID 1458, 2008; further: nearly all actives have a fitted effect of over 55% in size
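HEK293 cells carry an SMN2 minigene-luciferase reporter in which exon 7 inclusion puts luciferase in frame. Cells were seeded at 2000 cells/well, attached for 10-12 hours, then exposed to compounds for 30-36 hours at 37C before ONE-Glo luminescence.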
Numbers stand for hits; - = inactive; ? = inconclusive; . = not tested or not shown. A selection: hits, their analogues and other compounds. The true share with any hit is near 9.2%. The call rests on the fitted dose curve; in most records, active means well fitted curve in the direction sought with a large enough effect; inconclusive means small, poorly fitted or top-dose-only effect, or another doubt; inactive means no such curve, though single readings can be large; an effect the other way counts as inactive or inconclusive.

SMILES	NPC1 prom act	ELG1 repair inh	Rab9 promoter act	FLuc counter	ELG1 genotox	SMN2 splice enh
CC(=O)N(/N=C1\Sc2ccccc2C1=O)c1ccccc1C	?	?	3.16µM	10.7µM	?	?
O=C(Nc1ccc2c(c1)OCCO2)c1cccc(Cl)c1Cl	3.5µM	?	1.6µM	7.6µM	2.6µM	.
C/C(=N\Nc1nc(-c2ccccc2)cs1)c1cccs1	3.55µM	?	2µM	0.849µM	?	2.82µM
CN=c1scc(-c2ccccc2Br)n1/N=C/c1ccc[nH]1	?	?	?	1.1µM	0.46µM	.
COCCNC(=O)c1ccc(NS(=O)(=O)c2ccc3[nH]c(=O)[nH]c3c2)cc1	-	-	-	-	-	.
COc1cccc(Nc2nc(CC(C)=O)ns2)c1	?	?	-	?	?	-
COc1ccc(Cc2nc(-c3cccs3)no2)cc1	?	?	?	15.1µM	?	?
COC(=O)C1=CN(c2ccc(OC)cc2)C=C(C(=O)OC)C1c1ccc(C)c([N+](=O)[O-])c1	-	-	-	-	-	-
COc1ccc(/C(N)=N/OC(=O)c2cccc([N+](=O)[O-])c2)cc1	-	?	-	19µM	?	?
O=C(c1ccc(Cl)cc1)N1CCN(CCc2ccccn2)CC1	-	-	-	-	-	.
COc1cc(OC)cc(C(=O)Nc2ccc(-c3nc4ccccc4s3)cc2C)c1	.	.	.	-	.	-
N#Cc1cnn2c(N)c(-c3ccc(Cl)cc3)cnc12	-	-	-	-	-	-
Cc1cccc(N(CC(=O)Nc2cccc(Cl)c2C)S(C)(=O)=O)c1C	.	.	.	-	.	-
CC(C)(C)N=C1NN=C(c2cc3ccccc3o2)CS1	0.63µM	?	0.4µM	1.9µM	?	.
CCNC(=O)NC(=O)C(C)OC(=O)C(C)(C)Oc1ccc(Cl)cc1 (stereo not drawn)	-	-	-	-	-	-
CN1CCN(S(=O)(=O)Cc2ccc(Cl)cc2)CC1	-	-	-	-	-	.
NC(=O)c1sc(=S)n2c1[nH]c(=O)c1sccc12	-	-	-	?	-	-
Cc1ccc2nc(C)c(CN3CCN(c4ccc([N+](=O)[O-])cc4Cl)CC3)n2c1	-	2.3µM	-	-	-	.
O=C1c2ccccc2NC(c2cnc3ccccc3n2)N1O (stereo not drawn)	1.3µM	?	0.89µM	2.4µM	?	11µM
Cc1c(CCC(=O)O)c(=O)oc2cc3occ(-c4ccc(Br)cc4)c3cc12	-	-	-	16.9µM	-	.
Cc1ccc2oc(-c3cccc(NC(=O)C4CCCO4)c3)nc2c1 (stereo not drawn)	-	?	-	4.3µM	21µM	13µM
COc1cccc(NC(=O)COC(=O)c2c(C)nn(-c3ccccc3)c2C)c1	-	?	-	21µM	-	.
Cc1cccc(C)c1OCc1cc(=O)n2ccsc2n1	.	.	.	-	.	-
COc1cc2c(cc1OC)C1(Nc3c-2c(Cc2ccccc2)nn3-c2ccccc2)C(=O)Nc2ccccc21 (stereo not drawn)	-	13µM	-	-	-	-
COc1cccc(-c2nnc(NC(=O)c3cccs3)s2)c1	?	?	?	2.4µM	?	18µM
Cn1nnc2cc(C(=O)Nc3ccc4ccccc4c3)ccc21	0.89µM	?	0.4µM	1.9µM	2.3µM	3.2µM
CC(C)(C)c1cc(NCCCn2ccnc2)n2ncc(-c3ccc(Cl)cc3)c2n1	-	?	-	26.9µM	-	-
CCCCCc1ccc(-c2ccc(/C=C/C(=O)O)cc2)nc1	?	?	?	0.379µM	?	-
O=C(NC(=S)NC1CCCCCC1)c1cncc(Br)c1	?	?	-	?	?	15.8µM
